Hits are enriched below; roughly 3.8% of the tested compounds scored in any of these assays.
pCIP destab: p/CIP protein destabilization. Q05BA5. F442A p/CIP-EGFP cells, EGFP fluorescence, 16 h. decrease of EGFP signal, % at 10 µM. 290,000 tested, 0.01% active. AID 1984;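 active = EGFP signal decrease of at least 30% at 10 µM or well 3 SD below plate mean, unless failing retest; inactive = the rest, including hits failing retest or dose response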
HSF-1 act: increases HSF-1 driven luciferase reporter signal | NIH3T3-HGL HSF-1 luciferase reporter, MG132, 8 h; 100% = twice DMSO control signal | activation, % at 9 µM | 300,000 tested, 1.7% active;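 active = mean replicate activation of at least 50% with a set share of replicates each reaching 50%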
HSF1 inh: HSF1 inhibition; NIH3T3-HGL HSE-luciferase, MG132-induced, luminescence 8 h; stronger effect = lower value; 300,000 tested, 0.77% active; activity change, negative = inhibition, % at 7.5 µM (by protocol); AID 2098;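 active = more than half of replicate wells show activity change below -50%, luminescence cut by over half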;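 note: luciferase reports HSF-1 transcriptional activity via heat shock element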
NALP1 inh: NALP1 inhibition | AID 2071 | 280,000 tested, 0.61% active | inhibition, % at 10 µM | S. cerevisiae NALP1/ASC/caspase-1 growth, X-gal OD620, 72 h; in the data active = inhibition mostly above about 24%, no sharp cut-off; inactive = mostly below about 32%
Hsp70 act: Hsp70 transcriptional activation, primary screen | activation, % at 10 µM | HeLa Hsp70 promoter luciferase reporter, luminescence; scaled: vehicle 0, proteasome-inhibitor control 100% | 200,000 tested, 0.04% active;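 active = activation above the mean across all tested compounds plus 3 SD, cutoff set per campaign, cut at about 5.5% in these data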
HSP90 refold inh: inhibitors of HSP90 luciferase refolding in rabbit reticulocyte lysate | luciferase refolding luminescence, 3 h | inhibition, % at 5.6 µM | 290,000 tested, 0.91% active | AID 1789;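 active = inhibition above the screen-wide mean plus 3 SD, computed separately per campaign, cut at about 16% in these data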;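 note: inhibitors lower the luminescence because luciferase stays unfolded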
Large screens that a line does not name were inactive; ! = not confirmed by another sample.

CN(C)c1ccc(C(=O)N2CCCC(N3CCN(Cc4ccc5c(c4)OCO5)CC3)C2)cc1 (configuration not stated)	none (no result: Hsp70 act)
Cc1ccc2cc(CN(Cc3ccco3)C(=O)c3ccco3)c3nnnn3c2c1	none (no result: Hsp70 act)
Cc1ccc(C(=O)N/C(=C\c2ccc(-c3ccccc3[N+](=O)[O-])o2)C(=O)NCCCN2CCOCC2)cc1	HSF-1 act 58 (no result: Hsp70 act)
CC(=O)c1ccc(S(=O)(=O)N2CCN(C(=O)C3CCCC3)CC2)cc1	none (no result: Hsp70 act)
Cc1cccc(N2C(=O)CSC23CCCCC3)c1	NALP1 inh 35.4
CC(=O)NC(NC(C)=O)c1cccc(OCc2ccccc2)c1	none
O=C(COC(=O)c1cccc(S(=O)(=O)N2CCOCC2)c1)c1ccccc1	none (no result: Hsp70 act)
CCCCNC(=S)N(Cc1ccco1)Cc1cc2cc3c(cc2[nH]c1=O)OCCO3	HSF-1 act 155.8
CC1CN=C(NC(=O)c2cccc([N+](=O)[O-])c2)S1 (configuration not stated)	none (no result: Hsp70 act)
CCN1CCSc2ccc(C(=O)NCc3ccc(OC(C)C)cc3)cc21	HSF-1 act 77.2 (no result: Hsp70 act)
O=c1ccn(Cc2ccccc2)c2ccccc12	none (no result: Hsp70 act, HSP90 refold inh)
Cc1nnc(N/N=C/c2ccc(Br)cc2)n1N	HSF-1 act 52 (no result: Hsp70 act)
CCOc1ccc(N(CC(=O)NN=C2CCCC2)S(C)(=O)=O)cc1	HSF1 inh -87.2
COc1ccccc1N1CCN(Cc2cc(=O)c(OCC(=O)Nc3ccccc3)co2)CC1	none (no result: pCIP destab, NALP1 inh, Hsp70 act, HSP90 refold inh)
Cc1nc2scc(C)n2c(=O)c1S(=O)(=O)N1CCN(c2cccc(C(F)(F)F)c2)CC1	HSF1 inh -65.0 (no result: Hsp70 act)
CC(C)(C)C(=O)Nc1nnc(SCC(=O)NC2CCCCC2)s1	none (no result: Hsp70 act)
CC(NC(=S)Nc1ccc(S(=O)(=O)N2CCOCC2)cc1)C1CC2CCC1C2 (configuration not stated)	none
CCN(C(=O)CSc1ncccc1C(=O)Oc1cccc([N+](=O)[O-])c1)c1cccc(C)c1	HSF-1 act 60
CCOCCCNC(=S)N(Cc1ccco1)Cc1cc2cc3c(cc2[nH]c1=O)OCCO3	none
CCN1CCN(CCCNC(=O)c2ccc3c(Cl)c4c(nc3c2)CCCC4)CC1	HSF-1 act 96.7 (no result: Hsp70 act)
COc1cccc(CN2CCNC(=O)C2CC(=O)N(C)Cc2cnccn2)c1OC (configuration not stated)	none
CC(=O)c1cccc(NC(=S)NC(=O)c2cccc(Cl)c2)c1	HSF-1 act 56
CCC(Cc1ccccc1)NS(=O)(=O)c1c(C)nc2sccn2c1=O (configuration not stated)	none (no result: Hsp70 act)
CC1CN(C(=O)CS(=O)(=O)Cc2ccccc2)CC(C)O1 (configuration not stated)	HSF-1 act 60 (no result: Hsp70 act)
Cc1ccc(C(=O)N2CCCC(Nc3ccc(F)cc3)C2)cc1C (configuration not stated)	HSF1 inh -71 (no result: Hsp70 act)
COc1ccccc1C(=O)Nc1nnc(SCC(=O)NCc2ccco2)s1	none (no result: Hsp70 act)
CC(=O)N(CN1C(=O)c2ccccc2C1=O)c1cccc(C)c1	none
CN(C)CCNc1nc2sc3c(c2c(=O)n1-c1ccccc1)CCCCC3	HSF-1 act 50.4 (no result: NALP1 inh, Hsp70 act)
COc1ccc(C2Nc3ccccc3C(=O)N2Cc2ccccc2)cc1COc1ccccn1 (configuration not stated)	none (no result: HSF-1 act, HSF1 inh)
CN(Cc1ccccc1)Cc1nc2scc(-c3ccccc3)c2c(=O)[nH]1	none
CN(c1ccccc1)c1nc(N)c(C#N)c(CC#N)c1C#N	HSF-1 act 69
CCN(CC)c1ccc(/C=C(/C#N)c2nc3ccccc3[nH]2)c(OC(C)C)c1	HSP90 refold inh 16
COc1ccc(N2CCN(CC(=O)Nc3nc(C)cs3)CC2)cc1	none (no result: Hsp70 act)
C=CCNc1ncnc2c1[nH]c1ccc(C)cc12	HSF-1 act 62.0
O=C(Nc1nc2ccccc2[nH]1)c1cccc(Cl)c1	none (no result: Hsp70 act)
O=C(Nc1cccc(Cl)c1)N(CCN1CCOCC1)Cc1cccc(Cl)c1	none
Cn1nc(C(C)(C)C)c([N+](=O)[O-])c1C(=O)NC1CCCCC1	none (no result: Hsp70 act)
CC(=O)c1ccc(OCC(O)CN2CCN(Cc3ccc4c(c3)OCO4)CC2)cc1 (configuration not stated)	HSF1 inh -61!
Cn1c(C(=O)N2CCCC(C(=O)NCCN3CCOCC3)C2)cc2sccc21 (configuration not stated)	NALP1 inh 30
C#CC(=O)N(c1ccc(OC)cc1OC)C(C(=O)NC1CCCC1)c1cccs1 (configuration not stated)	none
CCCNC(=O)NC1CCCCCCC1	none
Cc1cc(CN(C)Cc2c(C(=O)N3CCCCCCC3)nc3ccc(Cl)cn23)n[nH]1	none
CCOc1ccc(NC(=O)CC2C(=O)Nc3ccccc3N2C(=O)c2ccccc2)cc1 (configuration not stated)	none
COc1ccc(C(=O)c2sc(Nc3ccccc3)nc2N)cc1	none (no result: Hsp70 act)
FC(F)(F)c1nc(-c2ccncc2)ncc1-c1nnnn1-c1ccccc1	none
OC(CSc1c(Cl)cccc1Cl)CN1CCN(c2ccccc2F)CC1 (configuration not stated)	NALP1 inh 60
CC1CCN(c2nc3ccc(C(=O)N4CCN(Cc5ccc6c(c5)OCO6)CC4)cc3s2)CC1	HSP90 refold inh 58
Nc1nc(Nc2ccccc2)sc1C(=O)c1ccccc1	HSF-1 act 62.1 (no result: NALP1 inh, Hsp70 act)
CNc1c(NS(=O)(=O)c2cc(NC(C)=O)ccc2C)c(=O)oc2ccccc12	none (no result: Hsp70 act)
COC(CNC(=O)C1CCCN(S(=O)(=O)c2c(C)noc2/C=C/c2cccs2)C1)OC (configuration not stated)	HSF-1 act inconclusive, HSP90 refold inh 17
CCOc1ccc(N2C(=O)/C(=C\c3ccc(O)c(OC)c3)S(=O)(=O)C2c2cccc([N+](=O)[O-])c2)cc1 (configuration not stated)	HSF-1 act 112
Cc1ccc(SCC(=O)NC(C)c2ccccc2)cc1 (configuration not stated)	none (no result: Hsp70 act)
CCc1nn(CC(=O)NCCCc2ccccc2)c(=O)c2cc3cc(F)ccc3n12	none (no result: Hsp70 act)
Cc1cc(/C=N/Nc2ccc([N+](=O)[O-])cn2)c(C)n1-c1ccc(C(=O)O)cc1	none
Cc1ccc(-n2c(C)cc(/C=C3\SC(=O)NC3=O)c2C)cc1	HSF-1 act 61.0 (no result: Hsp70 act)
N#CCc1ccc(OC(=O)c2cccnc2Cl)cc1	none (no result: pCIP destab, NALP1 inh, Hsp70 act, HSP90 refold inh)
Cc1cc(C)nc(NC(=NCCc2c[nH]c3ccccc23)NC(=O)Nc2cccc([N+](=O)[O-])c2)n1	none (no result: HSF-1 act, HSF1 inh)
Clc1ccc2nc(CSc3nnc4ccccn34)cn2c1	HSF-1 act 68
O=S(=O)(c1ccc(Cl)c(NC(=S)N/N=C/c2c(F)cccc2F)c1)N1CCOCC1	none
COc1ccc(CNC(=O)CN2CCN(C(c3ccccc3)c3ccccc3)CC2)cc1	NALP1 inh 37
CC1(C)Cc2c(ccc3ccccc23)C(c2cc3ccccc3oc2=O)=N1	NALP1 inh 34
CC(C)c1ccc(CCNC(=O)c2cccc(S(=O)(=O)N3CCN(C)CC3)c2)cc1	none (no result: Hsp70 act)
